These results are taken from PubChem BioAssay AID651724 (National Center for Advancing Translational Sciences (NCATS), 2012).

The whole screen tested about 340,000 compounds, of which about 1,700 (0.5%) were called active. Roughly 2% stayed inconclusive and do not appear here. This excerpt belongs to a sample that is enriched for actives. Unmarked numbers belong to inactive results. Cut-off read from the data, not from the text of the source: active = activity change below about -65%; inconclusive = mostly about -30% to -63%; inactive = weaker than that.
% is set by controls: 0 for no effect and ±100 for the full control effect.

The subject of the experiment is CtBP / adenovirus E1A interaction (AlphaScreen). Briefly: qHTS Assay for Inhibitors of the CtBP/E1A Interaction. As to conditions: AlphaScreen GST-E1A/His-CtBP binding, 1536-well; active compounds read low. An excerpt: Carboxyl-terminal binding protein (CtBP) is a co-repressor for many transcription factors. […] Our studies have shown that CtBP is overexpressed in multiple human cancers, including lung, breast, and head and neck cancers. In particular, it is over-expressed in 50% of primary lung cancer and 90% of metastatic lesions. CtBP suppresses epithelial-specific genes as well as genes critical for apoptosis, providing the underlying molecular mechanism for its role in tumorigenesis. […] Based on the above data, we hypothesize that 1) CtBP suppresses the pro-apoptotic and epithelial genes, therefore overexpressed CtBP in human cancer cells increases EMT and cancer survival; 2) decreasing CtBP's function represents a targeted therapy for lung cancer and potentially multiple cancer types. As a co-repressor, CtBP binds to E1A and other transcription factors through a conserved peptide motif to carry out its action. Inhibiting this interaction using small molecules can potentially serve as effective cancer therapeutics.
To this end, we have developed a homogenous AlphaScreen assay targeting the CtBP/E1A interaction. We performed a large scale HTS of the Molecular Libraries Small Molecule Repository (MLSMR) to identify inhibitors of the CtBP/E1A interaction as potential anti-cancer therapeutics. Compounds identified can also be used as chemical probes to better understand the biological functions of CtBP.
NIH Chemical Genomics Center [NCGC]
NIH Molecular Libraries Probe Centers Network [MLPCN]
Assay Submitter (PI): Rui Zhao, University of Colorado Denver
The first step of the 5uL AlphaScreen assay is to dispense assay buffer (50 mM Tris, pH 8.0, 300 mM NaCl, 0.05% BSA, 0.02% Tween 20, 1 mM TCEP) into a Greiner 1536 white solid bottom microtiter plate (789175-F). Five microliters is added to Column 1, 4 uL is added to Column 2 and 3 uL is added to Columns 3 through 48. A 5X protein solution (125 nM GST-E1A protein + 125 nM His-tagged CtBP protein) is mixed and 1 uL is dispensed to Columns 3-48. Using a 1536 pintool, 23 nL of compound is transferred to the assay plate and the plate is incubated with a lid at 37 deg C in the dark for two hours. A solution of 5X AlphaScreen beads is mixed (50 ug/mL Glutathione linked donor beads + Nickel chelated acceptor beads) and 1 uL is dispensed to Columns 2-48. The assay plate is incubated for one hour, with a lid, at 37 deg C in the dark. The plate is read using a Perkin Elmer Envision using an AlphaScreen protocol.
For orientation: qHTS replaces the single test concentration by a dilution series.
For `O=C(N/N=C/c1c(O)n(C2CC2)c(=S)[nH]c1=O)c1ccccc1Cl`, the activity change was -92.7% (active).
In the case of `CCOC(=O)[C@]12Cc3ccccc3[C@H]1N(C1CCCCC1)C(=O)c1cc(OC)ccc12`, the activity change is -16.5%.
`CCOC(=O)[C@]12Cc3cc(OC)ccc3[C@H]1N(C(C)C)C(=O)c1ccccc12`: the activity change is -1.62%.
As for `COC(=O)C1=C(c2ccc(OCc3ccccc3)cc2)C[C@@H]2CC[C@H]1N2C(=O)NCc1ccc(Cl)cc1`, the activity change is 0.0513%.
As for `COc1ccc(CCn2c(O)c(C=NC3CC3)c(=O)[nH]c2=O)cc1OC`, the figure is -7.4%.
Consider `CC/C(=N\NC(=O)c1ccccc1O)c1c(O)n(Cc2ccccc2)c(=O)[nH]c1=O`, for which the activity change was -5.73%.
Under `COc1ccccc1-n1c(O)c(C=NC2CC2)c(=O)[nH]c1=O` stands 7.53%; under `CC(=CCOc1ccc2ccc(=O)oc2c1)C1=CC(=O)C(C)(C)O1`, 1.99%.
For the molecule `O=C(N/N=C/c1c(O)n(C2CC2)c(=S)[nH]c1=O)c1ccccc1`, the activity change is -92.7% (active).
As to `COc1cccc(C(c2nnnn2-c2ccc3c(c2)OCCO3)N2CCC3(CC2)C(=O)NCN3c2ccccc2)c1OC` (stereo not given), the activity change is -13%.
Take `O=c1[nH]c2ccccc2n1C1CCN(C(c2ccccc2)c2nnnn2Cc2ccccc2)CC1` (stereo not given): the activity change was -12.7%.
For `COC(=O)CN(CCCl)P1(=O)OCCCN1CCCl` (stereo not given), the activity change was 2.9%.
For `O=C1NCN(c2ccccc2)C12CCN(C(c1cccs1)c1nnnn1C1CCCCC1)CC2` (stereo not given), the activity change is -7.02%.
As for `O=c1[nH]c(=O)n(CCc2ccc(F)cc2)c(O)c1/C=N/N1CCCCC1`, the figure is -1.47%; as for `CCCCC(=O)N/N=C/c1c(O)n(CCC2=CCCCC2)c(=O)[nH]c1=O`, -82.9% (active).
Consider `COC(=O)C[C@H]1CC[C@H]2NC[C@@H](O)COC[C@@H]2O1`, for which the activity change was -7.3%.
As for `O=c1[nH]c2ccccc2n1C1CCN(C(c2ccnc3ccccc23)c2nnnn2Cc2ccccc2)CC1` (stereo not given), the figure is -7.28%; as for `O=C(NCC1=C(c2ccc3ccccc3c2)C[C@@H]2CC[C@H]1N2Cc1ccco1)c1cccs1`, -23.4%.
For the molecule `O=c1[nH]c(=O)n(Cc2ccccc2)c(O)c1/C=N/Nc1c(F)c(F)c(F)c(F)c1F`, the activity change is 4.41%.
Take `CC(C)c1ccc(-n2c(O)c(/C=N/N3CCOCC3)c(=O)[nH]c2=S)cc1`: the activity change was -2.7%.
For `O=C(N/N=C/c1c(O)n(Cc2ccccc2)c(=O)[nH]c1=O)c1ccccc1`, the activity change was -72.7% (active).
Turning to `COc1ccc(-n2nnnc2C(c2cccc3ccccc23)N2CCC(n3c(=O)[nH]c4ccccc43)CC2)cc1` (stereo not given), the activity change was -14.3%.
As for `CCC(C)n1c(O)c(/C=N/Nc2nc3c(c(=O)n(C)c(=O)n3C)n2C)c(=O)[nH]c1=S` (stereo not given), the figure is -83.2% (active); as for `O=c1[nH]c(=S)n(C2CC2)c(O)c1/C=N/N1CCOCC1`, -2.5%.
As for `Cc1cccc(-n2c(O)c(/C=N/N3CCOCC3)c(=O)[nH]c2=S)c1`, the figure is 9.2%.
